Rows were chosen to be rich in hits. Some 0.32% of all compounds tested hit in one or more screens of this group.
GPT2 inh: blocks human glutamate pyruvate transaminase 2; Q8TD30; Recombinant GPT2, coupled pyruvate oxidase/HRP Amplex Red fluorescence; Potency, µM (top dose mostly 57.7 µM), inactives show at the highest dose activity change, negative = inhibition, most hits filed as inhibitors; 100,000 tested, 0.25% active; AID 1671188; also: nearly all actives have a fitted effect of over 60% in size
Target sequence (Q8TD30 whole entry, looked up): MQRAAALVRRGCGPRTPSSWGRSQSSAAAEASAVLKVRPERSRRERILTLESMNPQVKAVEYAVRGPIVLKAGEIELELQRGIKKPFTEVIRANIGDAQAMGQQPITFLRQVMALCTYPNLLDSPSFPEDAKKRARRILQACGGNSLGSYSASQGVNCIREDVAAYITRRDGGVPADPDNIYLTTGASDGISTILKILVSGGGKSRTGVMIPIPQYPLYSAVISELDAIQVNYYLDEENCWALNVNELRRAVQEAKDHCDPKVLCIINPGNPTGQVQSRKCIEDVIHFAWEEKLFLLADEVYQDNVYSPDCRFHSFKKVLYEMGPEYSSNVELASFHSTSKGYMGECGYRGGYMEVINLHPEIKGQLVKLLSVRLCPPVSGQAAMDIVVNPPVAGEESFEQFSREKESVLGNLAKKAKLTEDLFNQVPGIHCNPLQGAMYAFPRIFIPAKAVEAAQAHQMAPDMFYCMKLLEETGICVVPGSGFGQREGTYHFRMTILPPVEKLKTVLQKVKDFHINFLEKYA
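GPT2 10ng/uL, a-KG 250uM, L-Ala 2mM, HEPES pH7.5 + 0.0001% Tween; 30 min RT. Then Amplex mix (PO/HRP/ThPP), 30 min RT dark, fluorescence. AOA 50uM used as positive control.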
SNCA expr inh: inhibitors of alpha-synuclein (SNCA) gene expression; HEK-293 SNCA-luciferase knock-in, luminescence, 24 h; Potency, µM (series often up to 57.2 µM), inactives show at the highest dose activity change, negative = inhibition, hits mostly inhibitors; 140,000 tested, 0.17% active;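 also: plate controls were DMSO cells for no effect and cell-free wells for full effect; nearly all actives have a fitted effect of over 45% in size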
HEK293 viab: reduces viability of HEK-293 SNCA reporter cells | Potency, µM (titrated, usually from 57.1 µM), for inactives: at the top dose activity change, negative = cytotoxicity, usual class: cytotoxic | HEK-293-SNCA-luc viability, GF-AFC fluorescence, 24 h | AID 1671193 | 150,000 tested, 0.12% active;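 also: 0% = DMSO-treated cells and -100% = medium-only wells without cells; nearly all actives have a fitted effect of over 30% in size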
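HEK-293-SNCA-luc cells (1500/well) plated 24 h, then exposed 24 h to a dilution series; GF-AFC added 30 min at 37C, fluorescence 405/540 nm; normalised to medium-only and DMSO wells, Hill fit.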
Numbers without * were called inactive; i = inactive; ? = inconclusive; nt = no result given; ! = a repeat was not active; [ ] = remark or other dose. Calls follow the shape of the dose curve; as a rule, active = well fitted curve in the direction sought with a large enough effect; inconclusive = small, poorly fitted or top-dose-only effect, or another doubt; inactive = no such curve, though single readings can be large; an effect the other way counts as inactive or inconclusive. Unless noted, % is scaled to controls: 0 for no effect and ±100 for the full control effect; potency is read from the fitted curve at half-maximal effect.

SMILES | GPT2 inh | SNCA expr inh | HEK293 viab
CN(C)CCN(Cc1ccc(-c2ccc(CNCCc3ccccc3)cc2)cc1)C(=O)CCC1CCCC1 | 4% | nt | 19µM*
CCOC(=O)c1ccc(NC2CCCCC2)c(N)c1 | 3.5µM* | nt | -4%
C=C1C(=O)OC2/C=C(\CO)CC/C=C(\C=O)C(O)C(OC(=O)C(C)CC)C12 (stereo unspecified) | 1%[27.3 µM] | nt | ?
CO[C@@H]1CCOC[C@H]1NS(=O)(=O)c1cc(F)ccc1C | -2%[11.5 µM] | 30% | 12%
C[C@]12C=CC(=O)C=C1CC[C@@H]1C2=CC[C@]2(C)[C@@H](C(=O)CN3CCN(c4cc(N5CCCC5)nc(N5CCCC5)n4)CC3)CC[C@@H]12 | 0.71µM* | -19% | -6%
Cc1cccc(CSc2nnc(CCCCCN)o2)c1 | nt | 14µM* | 7%
COc1cc(C(=O)NC2CCN(C)CC2)ccc1Nc1ncc2c(n1)N(C1CCCC1)CCC(=O)N2C(C)C | i | 8% | -5%
CCC(=O)Nc1ccc(-c2c(-c3cc(OC)cc(OC)c3)nn(-c3ccc(C)cc3)c2OC(C)=O)cc1 | 6.3µM* | -7% | -5%
CCc1ccccc1NC(=O)CN1C(=O)C(c2ccccc2)=NC12CCCC2 | i | -18% | -11%[12.5 µM]
CCc1nc2c(c(-c3ccc(Cl)cc3)n1)CN(Cc1ccc(OC(F)(F)F)cc1)CC2 | i | ? | -7%
COc1ccc(-c2nc(C(=O)Nc3cccc(C(C)=O)c3)nn2-c2ccc(Cl)cc2)cc1 | nt | -7% | 11%
CC1=C(CO)C(=O)O[C@@H]([C@@H](C)[C@H]2CC[C@H]3[C@@H]4C[C@H]5O[C@]56[C@@H](O)C=CC(=O)[C@]6(C)[C@@H]4CC[C@]23C)C1 | 4% | 3µM* | 6.8µM*
Cc1ccc(Nc2ccnc(N3CCCC(C(=O)NCC4CC4)C3)n2)cc1 (stereo unspecified) | i | -1% | 6%[12.5 µM]
COc1ccc(N2CC3CCC(C2)N3Cc2ccc(C#N)cc2)cc1 | 10µM* | -19% | 0%
O=c1[nH]c(N2CCOCC2)nc2c1CCN(Cc1cccc(C(F)(F)F)c1)CC2 | 2% | -19% | 3%
O=C(Nc1cccc(Cl)c1)C1CCCCN1Cc1ccc(-c2cccs2)cc1 (stereo unspecified) | -4% | 7% | -6%[12.5 µM]
COc1ccc(-c2nn(-c3ccc(C)cc3C)c(OC(C)=O)c2-c2ccc(NC(C)=O)cc2)c(OC)c1 | ? | 6% | 16%
CCOc1ccc(NC(=O)NCCCN2CCN(c3ccc(OC)cc3)CC2)cc1 | nt | 4% | 1%
O=C(CCS(=O)(=O)c1nc(-c2cccs2)cc(C(F)(F)F)n1)Nc1ccc(OC(F)(F)F)cc1 | nt | 2% | -1%
COc1cccc(-c2ccc(C(=O)N3CCC(NC(=O)c4ccccc4)CC3)cc2)c1 | i | 12% | 8%[12.5 µM]
Cn1cnc(C(=O)N2CCC(Cc3ccc(COc4cccc(F)c4)cc3)CC2)c1 | -8% | ? | -8%
Cc1cc(Nc2cc(N3CCN(C)CC3)nc(C=Cc3ccccc3)n2)n[nH]1 | i | -3%[87.6 µM] | ?
CCC(C=C[C@@H]1OC(=O)C=C[C@H]1C)=C[C@H](C)CC=CC(C)=C[C@@H](C)C(=O)[C@@H](C)[C@H](O)[C@@H](C)CC(C)=CC(=O)O | i[2.3 µM] | 0.16µM* | ?
CC(C)c1nn(-c2c(Cl)cccc2Cl)c2nc(Cc3ccc(OCCO)cc3)[nH]c(=O)c12 | -2% | 0.19µM* | ?
COc1ccc(Cn2c(=O)c(C(=O)N3CCN(C(=O)c4ccc(C(F)(F)F)cc4)CC3)nc3cccnc32)cc1 | i | -6% | -6%
SMILES | GPT2 inh | SNCA expr inh | HEK293 viab
CNC(=O)[C@H]1CN(C(=O)c2cc3ccccc3s2)[C@]2(C)C(=O)N(C)c3ccccc3[C@H]12 | 1%[27.3 µM] | 10%[25.6 µM] | -7%[23.9 µM]
COc1cc(F)ccc1-c1nc(N2CCOCC2)cc2c1CN(c1ccccc1)C2=O | i | -26%[87.6 µM] | 5%[87.6 µM]
O=C(c1ccccc1)N1CC2(CCCCN2Cc2cccnc2)Cc2ccccc21 (stereo unspecified) | -5% | ? | -10%
CCN(c1ccccc1)S(=O)(=O)c1ccc(NC(=O)c2nc(S(C)(=O)=O)ncc2Cl)cc1 | nt | ? | 10µM*
O=C(NCc1ccc(Cl)cc1)C1CCN(c2nccc(Nc3ccccc3F)n2)CC1 | 4% | ? | 3%[12.5 µM]
CCN1c2cc(C(=O)Nc3ccc(-n4ccnc4)cc3)ccc2C(=O)N2CCCCCC21 (stereo unspecified) | i | 2% | ?
C=CCN1C[C@H](COCc2ccccc2)Oc2ccncc2[S+]1(=O)[O-] | i | ? | -4%[23.9 µM]
COc1cccc(C(=O)NC2CCCN(Cc3ccc(-c4cc(C)cc(C)c4)cc3)C2)c1 (stereo unspecified) | -1% | -10% | 7%[12.5 µM]
O=C(NCc1ccc2c(c1)CCN2C(=O)c1ccc(F)cc1)c1c(F)cccc1F | nt | -2% | -7%
Cc1nn2c(c1-c1ccccc1C(C)C)N(C(=O)c1cc3ccccc3n1C)CCC2 | 1%[88.5 µM] | ? | 35µM*
COCCn1c(=O)c(C(=O)NC(C)C)nc2cccnc21 | -7%[88.5 µM] | 23%[87.6 µM] | 5%[87.6 µM]
O=C(CN1C(=O)COc2ccc(S(=O)(=O)N3CCCCCC3)cc21)Nc1cccc(Cl)c1 | nt | 10µM* | ?
Cc1ccc(-c2c(C(=O)NCc3ccc(Cl)cc3)nc3sccn23)cc1 | -26% | ? | ?
CN(Cc1cccnc1)C(=O)CCC[C@H]1NC[C@@H]2C[C@H]1CN(Cc1ccccc1)C2 | -12% | -13% | 0%
CCc1cccc(NC(=O)Cn2nc3c4cc(F)ccc4n(Cc4cccc(C)c4)cc-3c2=O)c1 | nt | 29% | -9%
COc1ccc(-c2noc(CCCC(=O)NCCc3noc(-c4ccccc4)n3)n2)cc1OC | i | 14% | -19%
C[C@H]1COC2=C1C(=O)C(=O)c1c2ccc2c1CCCC2(C)C | 17µM* | 21% | -13%
Cc1oc(-c2ccccc2F)nc1Cn1c(SCc2cccc(Cl)c2)nc2ccncc21 | nt | ? | -22%
O=C(CC1CCCCN(Cc2ccccc2)C1=O)NCc1ccccc1 (stereo unspecified) | i | ? | 0%
Cc1ccc(CSc2nc3ccncc3n2Cc2nc(-c3ccccc3C)oc2C)cc1 | nt | 10µM* | -1%
O=C(NC1CCCCC1)C1CCCCN1Cc1ccc(-c2ccsc2)cc1 (stereo unspecified) | -12% | -8% | ?
NC(=O)NO | -5% | 1.4µM*! | 1%
COc1ccc(-c2ccc3ncc4c(c3c2)n(-c2ccc(N3CCNCC3)c(C(F)(F)F)c2)c(=O)n4C)cn1 | 2% | ? | 30µM*!
CN1CCOc2c(C(=O)NCCC(N)=O)cc(-c3ccccc3)cc21 | i | 8%[87.6 µM] | -13%[87.6 µM]
OC[C@@H]1CNC[C@H]1C1CCN(Cc2cccc(Cl)c2F)CC1 | i | 18% | -1%[12.5 µM]
Cc1ccc(-c2nnc(SCc3cccc(C#N)c3)o2)cc1 | nt | 14% | -6%
COc1ccc(CN2CCNc3cc(-c4ccccc4)ncc3C2)cn1 | 5%[88.5 µM] | ? | -13%[87.6 µM]

High-throughput results as filed in PubChem BioAssay.
